From PubChem BioAssay (EPA / NIEHS)
Activity calls are given as the source filed them. How the source made its calls: active means hit-call score of the fitted dose curve at least 0.9, where 1 is the maximum; inactive means score below 0.9.

Experiment: ATG_PXRE_CIS: Attagene CIS-FACTORIAL HepG2 Assay for human Pregnane X Receptor Element (PXRE) (AID 2282957)
Settings: HepG2 Attagene CIS-FACTORIAL PXRE reporter, mRNA; actives raise or lower the signal
Method: ATG_CIS is a cell-based, multiplexed-readout assay that uses HepG2, a human liver cell line, with measurements taken at 24 hours after chemical dosing in a 24-well plate.ATG_PXRE_CIS is one of 52 assay component(s) measured or calculated from the ATG_CIS assay. It is designed to make measurements of mRNA induction, a form of inducible reporter, as detected with fluorescence intensity signals by Reverse transcription polymerase chain reaction (RT-PCR) and Capillary electrophoresis technology.Data from the assay component ATG_PXRE_CIS was analyzed into 1 assay endpoint. This assay endpoint, ATG_PXRE_CIS, was analyzed with bidirectional fitting relative to DMSO as the negative control and baseline of activity. Using a type of inducible reporter, measures of mRNA for gain or loss-of-signal activity can be used to understand the reporter gene at the transcription factor-level as they relate to the gene NR1I2. Furthermore, this assay endpoint can be referred to as a primary readout, because this assay has produced multiple assay endpoints where this one serves a reporter gene function. To generalize the intended target to other relatable targets, this assay endpoint is annotated to the nuclear receptor intended target family, where the subfamily is non-steroidal.
Human liver HepG2 cells are transiently transfected with multiple reporter transcription units (MRTUs) in 6-well plates using FuGene 6 reagent (Roche; 3 ml FuGene/1 mg DNA). The MRTU constructs are regulated by a cis-regulating element (promoter). […] A major difference between the CIS and TRANS system is that in CIS activities of endogenous TFs are measured, whereas the TRANS assay evaluates changes in activities of exogenous, chimeric NR-Gal4 proteins. […] At the end of 24 hour incubation, total RNA was isolated using TriZol reagent (Invitrogen). The isolated RNA is then reverse-transcribed using oligo(dT) primer and Mo-MLV reverse transcriptase (Invitrogen) with DNAse I (Ambion) treatment for 30 min. The one-tenth of the produced cDNA was amplified by PCR using Taq DNA polymerase (Invitrogen) and two reporter sequence-specific primers. The PCR products were fluorescently labeled by primer extension with 6-arboxyfluorescein (6-FAM) 5'-labeled reporter sequence-specific primer (2 min at 95 C, 20 s at 68 C and 10 min at 72 C) and these products were digested with 5U of HpaI (New England Biolabs) for 2h at 37 C. The fragments were purified using Qiaquick PCR columns (Qiagen), analyzed on an ABI 3130xL genetic analyzer (Applied Biosystems) with peak positions identified by using a set of X-rhodamine (ROX)-labeled MapMarker1000 molecular weight standards (BioVentures). The raw capillary electrophoresis data was processed using Attagraph software (Attagene).

outcome, inactive:
Cc1cccnc1
CC=CC(=O)O
COc1cccc(OC)c1C(=O)O
CCC(C)=NO
CNC(=C[N+](=O)[O-])NCCSCc1csc(CN(C)C)n1
CC(=O)c1nccs1
c1ccc(CNc2ncnc3nc[nH]c23)cc1
C=C(C)C(=O)OCC1CCCO1 (stereo not given)
C/C=C(\C)C(=O)OCC/C=C\CC
CCCCCCCCCCCCCC
CC(C)=CCOC(=O)c1ccccc1
Nc1nnc(-c2ccc([N+](=O)[O-])o2)o1
O=S(=O)(O)c1cccc2ccccc12
C1=CCC=C1
CN1CCCC1
Nc1ccc(S(=O)(=O)Nc2cnc3ccccc3n2)cc1
CC(C)CC(=O)CC(C)C
OCCOCCOCCOCCOCCO
CCCC[N+]1(C)CCCC1
O=C1NC(=O)[C@@H]2CC=CC[C@H]12
[O-][n+]1ccc(Cl)cc1
c1cc(N(CC2CO2)CC2CO2)ccc1Cc1ccc(N(CC2CO2)CC2CO2)cc1 (stereo not given)

AC50, active:
CCCC(=O)OC/C=C(\C)CCC=C(C)C 22.7 µM
O=C(C(=O)c1ccccc1)c1ccccc1 42.8 µM
CN(C)N=Nc1ccccc1 48.3 µM
CC/C=C\CCCCCO 78.4 µM
CC(C)(C)NC(=O)[C@@H]1CN(Cc2cccnc2)CCN1C[C@@H](O)C[C@@H](Cc1ccccc1)C(=O)N[C@H]1c2ccccc2C[C@H]1O 19.6 µM
CC(C)CC(=O)CC(C)CC(C)C (stereo not given) 29.3 µM
Sc1nc2ccccc2s1 80.6 µM
CC1=CCCC(C)(C)C12CCC(C)O2 (stereo not given) 1.28 µM
CC1=NN(c2cc(Cl)c(S(=O)(=O)O)cc2Cl)C(=O)C1N=Nc1ccc(S(=O)(=O)O)cc1 (stereo not given) 100 µM
COC(OC)C(C)c1ccccc1 (stereo not given) 27.2 µM
O=C(C1CCCCC1)N1CC(=O)N2CCc3ccccc3C2C1 (stereo not given) 7.1 µM
CCc1cc(C(N)=S)ccn1 157 µM
CCOc1ccc2c(c1)C(C)CC(C)(C)N2 (stereo not given) 2 µM
O=C(CC(C(=O)OC1CCCCC1)S(=O)(=O)O)OC1CCCCC1 (stereo not given) 9.51 µM
c1cc[c]([Bi]([c]2ccccc2)[c]2ccccc2)cc1 4.08 µM
CCCCCC1CCCC(=O)O1 (stereo not given) 44.5 µM
CC/C=C\CC1=C(C)CCC1=O 6.38 µM
C=C(C)C(=O)OCCCCCC 26.5 µM
